Experiment [1] in a line: HepG2 liver cancer cell viability effects, profiling panel, resazurin fluorescence, 24 h, PK04 Diversity Set (AID 1172). To be noted: higher = more signal.
Experiment [2] can be described thus: basal S. cerevisiae growth modulation, no modifier, primary screen, OD600, strain BY4716, 24 h, basal condition (AID 1173). The note with it: OD600, 24 h, higher = more signal, called active from +8 up or from −8 down.
The nature of experiment [3]: MM1S myeloma cell viability, profiling panel, resazurin fluorescence, basal, 24 h, PK04 Diversity Set (AID 1174).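 Note: MM1S multiple myeloma cell line.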 The note with it: higher = more signal, called active from +8 up or from −8 down. Background: The colour change of resazurin is a common sign of viable cells or microbes.
In experiment [4] the target is Dihydroorotate dehydrogenase (quinone), mitochondrial (Plasmodium falciparum (isolate 3D7)) (UniProt Q08210). The experiment can be described thus: PfDHODH enzyme inhibitors, primary screen, biochemical, C-terminal His tag, absorbance 600 nm (AID 1175).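 Note: recombinant parasite enzyme with a five histidine tag at its C terminus.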 The note with it: DCIP absorbance 600 nm, higher = more signal, called active from +8 up or from −8 down.
Sequence of Dihydroorotate dehydrogenase (quinone), mitochondrial (Plasmodium falciparum (isolate 3D7)) (Q08210 whole entry, looked up): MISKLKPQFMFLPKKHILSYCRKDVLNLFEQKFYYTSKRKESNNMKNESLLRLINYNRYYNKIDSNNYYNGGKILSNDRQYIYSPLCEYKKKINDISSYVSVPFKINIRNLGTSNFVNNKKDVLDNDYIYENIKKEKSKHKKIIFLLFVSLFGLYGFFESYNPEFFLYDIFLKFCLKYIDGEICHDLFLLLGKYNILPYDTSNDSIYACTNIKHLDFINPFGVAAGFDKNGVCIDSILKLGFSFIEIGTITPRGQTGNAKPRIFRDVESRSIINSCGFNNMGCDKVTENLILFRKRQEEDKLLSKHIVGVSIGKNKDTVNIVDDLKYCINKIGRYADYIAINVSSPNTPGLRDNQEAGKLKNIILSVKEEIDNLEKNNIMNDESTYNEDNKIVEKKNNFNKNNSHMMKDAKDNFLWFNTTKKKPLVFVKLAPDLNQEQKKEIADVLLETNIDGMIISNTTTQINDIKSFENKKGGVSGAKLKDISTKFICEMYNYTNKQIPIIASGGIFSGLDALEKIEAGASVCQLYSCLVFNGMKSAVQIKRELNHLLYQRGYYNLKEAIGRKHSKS
Experiment [5] is described as follows: P. aeruginosa biofilm formation inhibitors, primary screen, strain PAO1, LB-PBS medium, absorbance 600 nm (AID 1176). The note with it: P. aeruginosa PAO1 growth/biofilm, A600, 12 h; higher = more signal.
The nature of experiment [6]: S. cerevisiae RM11-1a growth modifiers, primary screen, strain RM11-1a, OD600, basal, 24 h (AID 1177).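 Note: cultures grown under basal conditions with no added stressor.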 The note with it: OD600, 24 h, higher = more signal, called active from +8 up or from −8 down.
Experiment [7] can be described thus: E. coli acrAB mutant growth effects, primary screen, E. coli filamentation inducers, strain DRC39, OD650, 24 h (AID 1178).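 Note: growth measured as culture turbidity by optical density at 650 nm.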 The note with it: higher = more signal, called active from +8 up or from −8 down.
Experiment [8] can be described thus: E. coli acrAB mutant growth effects, primary screen, E. coli filamentation inducers, strain DRC39, OD650, 48 h (AID 1179).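 Note: screen aims at cell division blockers that make cells filament.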 To be noted: E. coli DRC39 delta-acrAB growth, higher = more signal, called active from +8 up or from −8 down.
Experiment [9] in a line: RPMI8226 myeloma cell viability, profiling panel, resazurin fluorescence, basal, 24 h, PK04 Diversity Set (AID 1180).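 Note: RPMI8826 multiple myeloma cell line at 5000 cells per well.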 The note with it: higher = more signal.
The target in experiment [10] is E3 ubiquitin-protein ligase XIAP (Homo sapiens) (UniProt P98170). The experiment can be described thus: XIAP binders, primary screen, biophysical, small-molecule microarray, fluorescence 635 nm (AID 1181).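 Note: score merges 667 nm emission and signal to noise over triplicate slides.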 To be noted: small-molecule microarray binding, higher = more signal.
Sequence of E3 ubiquitin-protein ligase XIAP (Homo sapiens) (P98170 whole entry, looked up): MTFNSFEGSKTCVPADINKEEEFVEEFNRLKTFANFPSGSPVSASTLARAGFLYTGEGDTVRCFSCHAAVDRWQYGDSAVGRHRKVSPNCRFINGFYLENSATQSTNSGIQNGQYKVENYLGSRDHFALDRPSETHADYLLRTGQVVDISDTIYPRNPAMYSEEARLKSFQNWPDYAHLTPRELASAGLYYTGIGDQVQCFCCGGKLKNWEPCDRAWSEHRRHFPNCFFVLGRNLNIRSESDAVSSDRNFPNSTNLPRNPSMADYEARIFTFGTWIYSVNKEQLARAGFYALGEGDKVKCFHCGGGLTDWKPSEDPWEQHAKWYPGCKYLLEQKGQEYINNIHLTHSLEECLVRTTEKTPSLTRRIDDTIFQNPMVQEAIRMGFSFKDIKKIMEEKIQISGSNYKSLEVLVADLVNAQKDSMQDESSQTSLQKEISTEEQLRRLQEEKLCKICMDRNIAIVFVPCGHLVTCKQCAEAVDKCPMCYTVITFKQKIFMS
Experiment [11] deals with XIP peptide (Xip251-270) binding. The experiment can be described thus: small-molecule binders of XIP peptide, primary screen, biochemical, small-molecule microarray, fluorescence 635/667 nm, 0.1 µg/mL protein (AID 1182). To be noted: fluorescent protein binding, 635 nm, higher = more signal, called active from +8 up or from −8 down.
A further experiment concerns XIP peptide (Xip251-270). The experiment can be described thus: small-molecule binders of XIP peptide, primary screen, biochemical, small-molecule microarray, fluorescence 635/667 nm, 0.5 µg/mL protein (AID 1183). The note with it: small-molecule microarray binding, fluorescence 635 nm; higher = more signal.
The nature of experiment [12]: Plasmodium falciparum growth inhibition, primary screen, strain 3D7, DAPI fluorescence, 100 nL (AID 1184).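 Note: parasites grown inside human red blood cells in medium with human serum.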 The note with it: P. falciparum 3D7 growth, 3 d, higher = more signal.
In experiment [13] the target is Homeobox protein Hox-A13 (Mus musculus) (UniProt Q62424). The experiment can be described thus: inhibitors of HoxA13-DNA binding, primary screen, biochemical, fluorescence polarization, labeled oligonucleotide (AID 1185). The note with it: 15 min, higher = more signal, called active from +8 up or from −8 down.
Sequence of Homeobox protein Hox-A13 (Mus musculus) (Q62424 whole entry, looked up): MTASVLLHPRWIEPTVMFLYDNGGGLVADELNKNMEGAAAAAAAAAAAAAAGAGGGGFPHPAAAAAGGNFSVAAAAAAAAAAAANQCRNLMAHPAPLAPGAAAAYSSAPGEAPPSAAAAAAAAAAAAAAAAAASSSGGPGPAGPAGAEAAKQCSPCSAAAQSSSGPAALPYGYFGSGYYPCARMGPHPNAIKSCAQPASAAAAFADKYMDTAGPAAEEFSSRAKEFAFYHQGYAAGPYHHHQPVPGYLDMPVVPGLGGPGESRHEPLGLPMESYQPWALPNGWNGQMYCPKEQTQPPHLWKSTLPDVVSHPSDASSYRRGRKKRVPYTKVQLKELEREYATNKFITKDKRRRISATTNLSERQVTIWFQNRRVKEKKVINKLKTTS
Experiment [14] can be described thus: inhibitors of hydroxyurea-induced Chk1 phosphorylation, primary screen, imaging, HeLa, phospho-Chk1 antibody, percent positive cells (AID 1186). The note with it: hydroxyurea-induced phospho-Chk1 immunofluorescence imaging, higher = more signal.
A short description of experiment [15]: inhibitors of hydroxyurea-induced Chk1 phosphorylation, primary screen, imaging, HeLa, phospho-Chk1 nuclear intensity (AID 1187). To be noted: hydroxyurea-induced phospho-Chk1 immunofluorescence imaging, higher = more signal.

Calls of active or inactive are those of the source. Unless noted, the rule behind the calls is not given here.

On to `COCCCNC(=O)[C@@]1(Cc2ccccc2N=[N+]=[N-])N=C(c2ccc(OCCCO)cc2)O[C@H]1c1ccccc1CN=[N+]=[N-]`, for which the z-score is -0.859 in experiment [1]; -0.255 (inactive) in experiment [2]; -1.2 (inactive) in [3]; 1.72 (inactive) in [5]; 0.154 (inactive) in experiment [6]; 2.63 (inactive) in experiment [7]. For the same compound, the z-score is 0.575 (inactive) in experiment [8]; -2.25 in experiment [9]; -2.23 in experiment [12]; 0.427 (inactive) in experiment [13]; -0.314 (inactive) in experiment [14]; 0.446 (inactive) in experiment [15]. Also, the composite z-score in experiment [4] is 0.283 (inactive); in experiment [10], -0.183; in experiment [11], 0.401 (inactive); in the experiment with XIP peptide (Xip251-270) it was 0.763.
As for `CCCCCCCCCCC(O)C1C=CC2C(=O)NC(=O)C2N1Nc1ccccn1` (centres undefined), the z-score in experiment [1] is -2.19; in [2], -10.4 (active); in experiment [3], -2.8 (inactive); in experiment [5], 2.43 (inactive); in [6], -5.05 (inactive); in [7] it was -2.29 (inactive). Moreover, the z-score was -3.65 (inactive) in [8]; -1.64 in experiment [9]; 1.05 in [12]; -2.89 (inactive) in experiment [13]; 0.764 (inactive) in experiment [14]; 0.554 (inactive) in experiment [15]. For the same compound, the composite z-score in experiment [4] was 0.364 (inactive); in experiment [10], 0.0153; in [11] it was -0.0785 (inactive); in the experiment with XIP peptide (Xip251-270), -0.0706.
As for `COCCCNC(=O)[C@@]1(Cc2ccccc2)COC(c2ccc(OCCCO)cc2)=N1`, the z-score is 0.515 in [1]; -0.0995 (inactive) in experiment [2]; 0.141 (inactive) in experiment [3]; -0.499 (inactive) in [5]; -0.031 (inactive) in experiment [6]; -0.13 (inactive) in [7]. The z-score in experiment [8] was 0.993 (inactive); in [9], 1.22; in [12], -0.723; in experiment [13], -4.31 (inactive); in [14], -0.0447 (inactive); in [15], -0.109 (inactive). Moreover, the composite z-score is 0.45 (inactive) in experiment [4], -0.098 in [10], 0.506 (inactive) in experiment [11] and 0.811 in the experiment on XIP peptide (Xip251-270).
As for `CCCC=C(CCC)[C@@H](NC(=O)Cc1ccccc1)c1ccc(C(=O)OC)cc1`, the z-score in experiment [1] was -0.704; in experiment [2] it was 0.951 (inactive); in experiment [3], -1.14 (inactive); in experiment [5], 0.964 (inactive); in [6] it was 1.49 (inactive); in [7], 0.276 (inactive). Also, the z-score is 0.543 (inactive) in [8]; -0.702 in experiment [9]; -0.958 in [12]; -1.93 (inactive) in experiment [13]; 0.374 (inactive) in experiment [14]; -0.309 (inactive) in experiment [15]. Also, the composite z-score is -0.831 (inactive) in experiment [4], 0.11 in [10], 0.349 (inactive) in experiment [11] and 0.34 in the experiment with XIP peptide (Xip251-270).
Regarding `CC(C)CNC(=O)[C@@]1(c2ccc([N+](=O)[O-])cc2)CC(=O)N(C(C)C)[C@@H]1c1ccc(CO)cc1`, the z-score in experiment [1] was -0.0273; in [2], -0.78 (inactive); in [3], 1.23 (inactive); in [5], -0.301 (inactive); in experiment [6] it was -0.738 (inactive); in [7] it was 0.474 (inactive). Further, the z-score in [8] was 1.53 (inactive); in experiment [9], 1.37; in experiment [12], -0.253; in experiment [13], -1.21 (inactive); in experiment [14], -0.19 (inactive); in experiment [15] it was -0.0822 (inactive). Further, the composite z-score in [4] was 1.14 (inactive); in [10], -0.13; in experiment [11], -0.299 (inactive); in the experiment with XIP peptide (Xip251-270), 0.131.
Turning to `COc1ccc([Si](C)(C)[C@@H]2[C@@H](CCO)O[C@]3(C(=O)N(Cc4ccccc4)c4ccc(N5CCCCC5=O)cc43)[C@H]2C)cc1`, the z-score in experiment [1] was -1.62; in experiment [2], 0.86 (inactive); in experiment [3], -3.11 (inactive); in experiment [5] it was -0.565 (inactive); in [6] it was 3.49 (inactive); in experiment [7], -0.277 (inactive). The z-score in experiment [8] was -0.18 (inactive); in experiment [9], -2.29; in experiment [12], -2.89; in [13], -4.29 (inactive); in experiment [14], -1.71 (inactive); in experiment [15] it was -1.73 (inactive). Also, the composite z-score in experiment [4] was -2.04 (inactive); in experiment [10], -0.0826; in [11] it was 2.38 (inactive); in the experiment with XIP peptide (Xip251-270), 0.565.
For the compound `COCCOC(=O)N1C(=O)[C@@]2(c3ccccc31)[C@H](c1ccc(OCCO)cc1)N1[C@H](c3ccccc3)[C@H](c3ccccc3)OC(=O)[C@H]1[C@@H]2C(=O)NC[C@H](O)c1ccccc1`, the z-score in experiment [1] is 0.37; in experiment [2], 1.96 (inactive); in [3], -0.261 (inactive); in [5] it was 2.32 (inactive); in [6], 2.94 (inactive); in [7] it was 0.271 (inactive). Also, the z-score is 0.193 (inactive) in experiment [8]; -0.25 in experiment [9]; -1.64 in experiment [12]; -4.23 (inactive) in experiment [13]; 0.228 (inactive) in experiment [14]; 0.726 (inactive) in [15]. The composite z-score in experiment [4] was -1.93 (inactive); in experiment [10] it was -0.148; in experiment [11], 0.103 (inactive); in the experiment on XIP peptide (Xip251-270) it was 0.808.
For the compound `O=C1NC(=O)C2C1C=CC(C(O)c1ccc(-c3ccccc3)s1)N2Nc1ccccn1` (centres undefined), the z-score in [1] is -1.04; in experiment [2], 1.14 (inactive); in experiment [3] it was -1.12 (inactive); in experiment [5], 1.23 (inactive); in experiment [6], 0.347 (inactive); in experiment [7], 0.547 (inactive). Besides, the z-score in experiment [8] is 0.193 (inactive); in [9], -1.17; in [12], -0.169; in [13], -3.88 (inactive); in experiment [14], 0.773 (inactive); in experiment [15], -0.264 (inactive). Besides, the composite z-score in experiment [4] was 1.24 (inactive); in [10], 0.549; in experiment [11] it was 1.05 (inactive); in the experiment on XIP peptide (Xip251-270), 0.212.
On to `COc1cc2c(cc1OC)CN(C(=O)[C@@H]1[C@H]3C(=O)O[C@H](c4ccccc4)[C@H](c4ccccc4)N3[C@H](c3ccc(O)cc3)[C@@]13C(=O)Nc1ccc(C#CCNC(N)=O)cc13)CC2`, for which the z-score was 1.1 in [1]; 0.526 (inactive) in experiment [2]; 0.602 (inactive) in [3]; 0.723 (inactive) in [5]; 2.03 (inactive) in experiment [6]; 0.595 (inactive) in experiment [7]. The z-score in experiment [8] was 0.322 (inactive); in [9], 0.431; in experiment [12], -0.656; in experiment [13] it was -1.67 (inactive); in experiment [14], 0.259 (inactive); in experiment [15], 0.278 (inactive). Besides, the composite z-score in experiment [4] is -0.0904 (inactive); in [10], -0.0663; in [11], 0.503 (inactive); in the experiment on XIP peptide (Xip251-270), -0.0161.

Source of the values: PubChem BioAssay.
